Molecules are shown by their SMILES. The panel holds about 83,000 compounds, 20% with a hit somewhere; the sample as a whole holds those more often.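 Testing used 96-well plates and a 48-hour single-concentration exposure. Example: -40 means 40% of the starting cells died.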 Unmarked numbers belong to inactive results. The source made the active and inactive calls. Rule for the calls: active = growth percent below 10; inactive = the rest.

Some test systems named below: SR leukemia; RPMI-8226 leukemia; OVCAR-8 ovarian; OVCAR-5 ovarian; OVCAR-4 ovarian; SK-OV-3 ovarian; IGROV1 ovarian; OVCAR-3 ovarian; HS 578T breast; NCI/ADR-RES ovarian; T-47D breast; BT-549 breast; MDA-MB-435 melanoma; SW-620 colon; MCF7 breast; HCT-116 colon; HCC-2998 colon; KM12 colon.
What all share (assay): NCI-60 one-dose screen, 48 h (100 = growth as untreated, 0 = no growth, -100 = all killed)
What all share (details): 10 µM unless noted

Turning to `CN1CCN(Cc2ccc(NC(=O)c3cncc(C#Cc4cnc5ccc(OCC6(C)COC6)nn45)c3)cc2C(F)(F)F)CC1`, the growth with SR leukemia is -13.9% (active); in the assay on RPMI-8226 leukemia, -17.7% (active); in the assay on OVCAR-8 ovarian, -15.3% (active); in the assay on OVCAR-5 ovarian, -73.2% (active); in the assay on OVCAR-4 ovarian, -54.7% (active); in the assay on SK-OV-3 ovarian it was -90.8% (active). For the same compound, the growth in the assay on IGROV1 ovarian was -63.8% (active); in the assay on OVCAR-3 ovarian, -74.5% (active); in the assay on HS 578T breast it was -50.2% (active); in the assay with NCI/ADR-RES ovarian, -58.1% (active); in the assay with T-47D breast, -49.9% (active); in the assay on BT-549 breast, -62% (active). Moreover, the growth in the assay on MDA-MB-435 melanoma is -90.9% (active); in the assay with SW-620 colon, -44.8% (active); in the assay with MCF7 breast, -76% (active); with HCT-116 colon, -75.5% (active); in the assay on HCC-2998 colon, -89.6% (active); in the assay on KM12 colon, -82.1% (active).

For the compound `O=[N+]([O-])c1cc(/C=N/Nc2nc(N/N=C/c3ccc(Cl)c([N+](=O)[O-])c3)nc(N3CCCCC3)n2)ccc1Cl`, the growth in the assay on SR leukemia is 63.2%; in the assay on RPMI-8226 leukemia, -18.3% (active); in the assay with OVCAR-8 ovarian, 31%; in the assay on OVCAR-5 ovarian, 108%; in the assay on OVCAR-4 ovarian, 86.9%; in the assay on SK-OV-3 ovarian, 98.8%. Also, the growth with IGROV1 ovarian is 52.7%; in the assay on OVCAR-3 ovarian, -7.45% (active); in the assay on HS 578T breast it was 53.8%; with NCI/ADR-RES ovarian, 30.2%; in the assay with T-47D breast it was 48.2%; in the assay with BT-549 breast, 97.9%. The growth is 92.3% with MDA-MB-435 melanoma; 63.7% in the assay on SW-620 colon; 0.909% (active) in the assay on MCF7 breast; 22% in the assay with HCT-116 colon; 67.4% in the assay with HCC-2998 colon; 5.45% (active) in the assay on KM12 colon.

Take `COC(=O)C(Cc1ccccc1)Nc1nc(NC(Cc2ccccc2)C(=O)OC)nc(N2CCOCC2)n1` (centres undefined): the growth in the assay with SR leukemia is 100%; with RPMI-8226 leukemia, 98.5%; with OVCAR-8 ovarian, 99.6%; with OVCAR-5 ovarian, 106%; in the assay on OVCAR-4 ovarian, 107%; in the assay on SK-OV-3 ovarian, 103%. For the same compound, the growth was 98.6% in the assay on IGROV1 ovarian; 111% in the assay with OVCAR-3 ovarian; 101% in the assay on HS 578T breast; 111% with NCI/ADR-RES ovarian; 101% with T-47D breast; 112% with BT-549 breast. Besides, the growth in the assay on MDA-MB-435 melanoma is 105%; in the assay on SW-620 colon it was 112%; in the assay on MCF7 breast it was 97.8%; in the assay on HCT-116 colon, 99.2%; with HCC-2998 colon it was 110%; in the assay with KM12 colon it was 99.7%.

With `Oc1cccc2ccc(-c3nnc(SCc4ccc(O)c5ncccc45)n3-c3ccccc3)nc12`, the growth with SR leukemia is 31.2%; in the assay on RPMI-8226 leukemia it was 15.6%; with OVCAR-8 ovarian, 6.56% (active); in the assay on OVCAR-5 ovarian it was 47.8%; in the assay with OVCAR-4 ovarian, 16.8%; with SK-OV-3 ovarian it was 12.1%. For the same compound, the growth in the assay with IGROV1 ovarian is 11.2%; in the assay on OVCAR-3 ovarian, 28.3%; with HS 578T breast, 18.5%; with NCI/ADR-RES ovarian it was 7.68% (active); in the assay with T-47D breast it was 9.55% (active); in the assay on BT-549 breast it was 26.1%. Besides, the growth in the assay with MDA-MB-435 melanoma was 17%; in the assay with SW-620 colon, 16.4%; in the assay on MCF7 breast, 6.09% (active); in the assay with HCT-116 colon, 10.5%; in the assay on HCC-2998 colon it was 28.2%; in the assay with KM12 colon, 10.9%.

In the case of `COc1ccc(N2CCN(C3=C(Cl)C(=O)C(C)=C(C)C3=O)CC2)cc1`, the growth in the assay with SR leukemia is 78.6%; in the assay on RPMI-8226 leukemia, 89.4%; in the assay on OVCAR-8 ovarian it was 100%; with OVCAR-5 ovarian, 110%; in the assay with OVCAR-4 ovarian it was 99.7%; in the assay on SK-OV-3 ovarian it was 96.7%. Further, the growth with IGROV1 ovarian was 103%; in the assay on OVCAR-3 ovarian, 113%; in the assay on HS 578T breast, 103%; in the assay on NCI/ADR-RES ovarian, 101%; in the assay on T-47D breast, 30%; with BT-549 breast, 117%. Besides, the growth was 105% with MDA-MB-435 melanoma; 113% with SW-620 colon; 92.1% in the assay on MCF7 breast; 99.3% in the assay with HCT-116 colon; 111% in the assay with HCC-2998 colon; 107% in the assay on KM12 colon.

In the case of `Fc1ccc(-c2cc3nc(C(Cl)Cl)nc(-c4ccco4)n3n2)cc1`, the growth in the assay on SR leukemia is 64.8%; with RPMI-8226 leukemia it was -31.5% (active); with OVCAR-8 ovarian it was 10.4%; in the assay with OVCAR-5 ovarian it was -13.7% (active); in the assay on OVCAR-4 ovarian, 17.7%; with SK-OV-3 ovarian, 18.8%. Also, the growth is 74.3% in the assay on IGROV1 ovarian; -46.9% (active) in the assay with OVCAR-3 ovarian; -6.45% (active) in the assay with HS 578T breast; -18.9% (active) in the assay on NCI/ADR-RES ovarian; 7.31% (active) in the assay on T-47D breast; 82.4% in the assay with BT-549 breast. The growth in the assay with MDA-MB-435 melanoma was -1.86% (active); in the assay on SW-620 colon, 3.29% (active); with MCF7 breast it was -8.71% (active); with HCT-116 colon, -36.8% (active); in the assay on HCC-2998 colon it was -69.1% (active); in the assay with KM12 colon, -24.5% (active).

Consider `CC1(C)CC[C@]2(CN)CC[C@]3(C)C(=CC[C@@H]4[C@@]5(C)CCCNC(C)(C)[C@@H]5CC[C@]43C)[C@H]2C1`, for which the growth in the assay on SR leukemia is 61.7%; in the assay with RPMI-8226 leukemia, 81.3%; with OVCAR-8 ovarian, 101%; in the assay on OVCAR-5 ovarian, 105%; with OVCAR-4 ovarian it was 103%; with SK-OV-3 ovarian, 106%. Also, the growth is 98.1% in the assay on IGROV1 ovarian; 106% in the assay on OVCAR-3 ovarian; 108% in the assay with HS 578T breast; 105% in the assay on NCI/ADR-RES ovarian; 78.3% with T-47D breast; 101% in the assay with BT-549 breast. In addition, the growth with MDA-MB-435 melanoma is 97.3%; in the assay with SW-620 colon it was 102%; in the assay on MCF7 breast it was 85.7%; with HCT-116 colon, 90.6%; in the assay on HCC-2998 colon it was 45.9%; in the assay with KM12 colon, 101%.

`Cc1ccc(NC(=S)NNC(=S)Nc2ccc(C)cc2)cc1`: the growth in the assay with SR leukemia is 90%; with RPMI-8226 leukemia, 104%; in the assay with OVCAR-8 ovarian it was 105%; with OVCAR-5 ovarian, 104%; in the assay with OVCAR-4 ovarian it was 100%; with SK-OV-3 ovarian it was 111%. In addition, the growth in the assay on IGROV1 ovarian was 103%; with OVCAR-3 ovarian, 127%; in the assay on HS 578T breast, 110%; in the assay with NCI/ADR-RES ovarian it was 104%; in the assay on T-47D breast, 101%; with BT-549 breast it was 92.9%. The growth is 102% in the assay with MDA-MB-435 melanoma; 108% with SW-620 colon; 91.1% in the assay on MCF7 breast; 106% in the assay with HCT-116 colon; 110% with HCC-2998 colon; 101% with KM12 colon.

For the origin of these results see PubChem BioAssay (NCI).
